Measurements as given in ChEMBL document CHEMBL1961873, “Compounds: GSK PKIS; Assays: Nanosyn kinase panel” (2012).

Assays:
[1] = target: Ribosomal protein S6 kinase alpha-6 (Homo sapiens) (UniProt Q9UK32); settings: at 1 µM;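 further: each value is a mean inhibition of RSK4 from a GSK PKIS panel screen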
[2] = target: T1, Serine/threonine-protein kinase Sgk1 (Homo sapiens) (UniProt O00141); settings: at 0.1 µM
T1 sequence (whole entry): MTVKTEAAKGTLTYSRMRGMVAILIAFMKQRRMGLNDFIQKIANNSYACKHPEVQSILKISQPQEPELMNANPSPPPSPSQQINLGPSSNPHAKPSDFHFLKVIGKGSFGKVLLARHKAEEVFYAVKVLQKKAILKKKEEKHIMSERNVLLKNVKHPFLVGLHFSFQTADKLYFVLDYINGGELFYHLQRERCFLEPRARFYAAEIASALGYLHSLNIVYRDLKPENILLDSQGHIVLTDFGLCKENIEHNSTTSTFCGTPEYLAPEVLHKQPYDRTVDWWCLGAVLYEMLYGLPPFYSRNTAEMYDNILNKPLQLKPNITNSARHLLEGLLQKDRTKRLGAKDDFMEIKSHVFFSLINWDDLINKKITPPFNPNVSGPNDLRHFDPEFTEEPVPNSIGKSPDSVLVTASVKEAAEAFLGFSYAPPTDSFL

[3] = target: T1, Serine/threonine-protein kinase Sgk1 (Homo sapiens); settings: at 1 µM
[4] = target: T2, Serine/threonine-protein kinase Sgk2 (Homo sapiens) (UniProt Q9HBY8); settings: at 0.1 µM
T2 sequence (whole entry): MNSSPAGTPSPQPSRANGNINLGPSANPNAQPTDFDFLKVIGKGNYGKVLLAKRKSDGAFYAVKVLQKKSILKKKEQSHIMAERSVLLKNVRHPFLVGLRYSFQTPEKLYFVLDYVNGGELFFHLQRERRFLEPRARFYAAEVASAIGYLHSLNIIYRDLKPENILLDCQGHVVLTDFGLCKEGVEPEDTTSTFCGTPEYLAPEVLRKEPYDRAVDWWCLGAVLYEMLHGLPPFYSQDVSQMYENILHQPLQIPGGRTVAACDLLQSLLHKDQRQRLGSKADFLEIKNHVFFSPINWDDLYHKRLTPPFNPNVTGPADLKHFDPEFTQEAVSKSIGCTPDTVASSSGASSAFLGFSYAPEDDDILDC

[5] = target: T2, Serine/threonine-protein kinase Sgk2 (Homo sapiens); settings: at 1 µM
[6] = target: T3, Serine/threonine-protein kinase Sgk3 (Homo sapiens) (UniProt Q96BR1); settings: at 0.1 µM
T3 sequence (whole entry): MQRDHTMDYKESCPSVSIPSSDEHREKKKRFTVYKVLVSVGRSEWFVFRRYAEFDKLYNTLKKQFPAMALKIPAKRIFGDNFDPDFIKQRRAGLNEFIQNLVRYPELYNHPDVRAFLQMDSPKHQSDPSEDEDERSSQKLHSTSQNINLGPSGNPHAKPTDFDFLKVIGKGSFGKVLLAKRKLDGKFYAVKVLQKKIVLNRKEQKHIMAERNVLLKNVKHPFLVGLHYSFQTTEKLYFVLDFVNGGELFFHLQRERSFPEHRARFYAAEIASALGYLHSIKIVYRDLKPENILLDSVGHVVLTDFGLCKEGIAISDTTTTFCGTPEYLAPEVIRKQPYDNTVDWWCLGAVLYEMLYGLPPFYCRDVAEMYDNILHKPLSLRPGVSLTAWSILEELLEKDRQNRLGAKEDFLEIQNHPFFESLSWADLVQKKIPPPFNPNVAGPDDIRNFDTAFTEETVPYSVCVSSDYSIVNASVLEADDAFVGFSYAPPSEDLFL

[7] = target: T3, Serine/threonine-protein kinase Sgk3 (Homo sapiens); settings: at 1 µM
[8] = target: 5'-AMP-activated protein kinase catalytic subunit alpha-1 (Homo sapiens) (UniProt Q13131); settings: at 0.1 µM
Chain of 5'-AMP-activated protein kinase catalytic subunit alpha-1 (Homo sapiens) (Q13131 whole entry, looked up): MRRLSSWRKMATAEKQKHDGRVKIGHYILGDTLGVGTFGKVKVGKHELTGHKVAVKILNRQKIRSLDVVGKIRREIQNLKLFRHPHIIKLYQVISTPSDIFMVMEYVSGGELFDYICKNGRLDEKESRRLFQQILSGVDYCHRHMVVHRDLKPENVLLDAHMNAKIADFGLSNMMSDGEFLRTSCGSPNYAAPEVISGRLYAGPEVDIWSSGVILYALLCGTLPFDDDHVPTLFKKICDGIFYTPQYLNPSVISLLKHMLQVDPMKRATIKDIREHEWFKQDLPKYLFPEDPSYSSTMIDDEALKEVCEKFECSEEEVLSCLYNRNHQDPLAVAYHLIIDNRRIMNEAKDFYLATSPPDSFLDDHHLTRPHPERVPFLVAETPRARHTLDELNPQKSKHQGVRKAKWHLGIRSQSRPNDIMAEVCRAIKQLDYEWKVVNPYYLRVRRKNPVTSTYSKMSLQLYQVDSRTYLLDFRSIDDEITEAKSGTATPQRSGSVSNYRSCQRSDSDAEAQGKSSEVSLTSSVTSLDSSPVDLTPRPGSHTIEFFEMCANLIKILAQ

[9] = target: 5'-AMP-activated protein kinase catalytic subunit alpha-1 (Homo sapiens) (UniProt Q13131); settings: at 1 µM
[10] = target: 5'-AMP-activated protein kinase catalytic subunit alpha-2 (Homo sapiens) (UniProt P54646); settings: at 0.1 µM
Chain of 5'-AMP-activated protein kinase catalytic subunit alpha-2 (Homo sapiens) (P54646 whole entry, looked up): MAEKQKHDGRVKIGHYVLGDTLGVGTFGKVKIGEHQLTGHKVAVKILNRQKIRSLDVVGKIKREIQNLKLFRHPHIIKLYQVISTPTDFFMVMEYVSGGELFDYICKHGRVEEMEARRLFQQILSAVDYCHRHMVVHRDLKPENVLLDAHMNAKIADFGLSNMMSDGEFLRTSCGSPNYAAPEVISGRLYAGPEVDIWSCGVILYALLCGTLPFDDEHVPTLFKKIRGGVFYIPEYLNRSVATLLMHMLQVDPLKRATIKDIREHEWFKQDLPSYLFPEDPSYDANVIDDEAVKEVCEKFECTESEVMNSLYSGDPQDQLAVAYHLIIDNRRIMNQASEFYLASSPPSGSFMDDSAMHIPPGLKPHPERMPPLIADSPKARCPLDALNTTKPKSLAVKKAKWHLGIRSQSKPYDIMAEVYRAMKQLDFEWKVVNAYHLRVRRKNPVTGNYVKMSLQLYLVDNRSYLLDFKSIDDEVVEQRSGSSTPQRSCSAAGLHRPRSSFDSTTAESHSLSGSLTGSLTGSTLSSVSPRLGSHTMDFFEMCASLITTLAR

[11] = target: 5'-AMP-activated protein kinase catalytic subunit alpha-2 (Homo sapiens) (UniProt P54646); settings: at 1 µM
[12] = target: T4, NUAK family SNF1-like kinase 1 (Homo sapiens) (UniProt O60285); settings: at 0.1 µM
T4 sequence (whole entry): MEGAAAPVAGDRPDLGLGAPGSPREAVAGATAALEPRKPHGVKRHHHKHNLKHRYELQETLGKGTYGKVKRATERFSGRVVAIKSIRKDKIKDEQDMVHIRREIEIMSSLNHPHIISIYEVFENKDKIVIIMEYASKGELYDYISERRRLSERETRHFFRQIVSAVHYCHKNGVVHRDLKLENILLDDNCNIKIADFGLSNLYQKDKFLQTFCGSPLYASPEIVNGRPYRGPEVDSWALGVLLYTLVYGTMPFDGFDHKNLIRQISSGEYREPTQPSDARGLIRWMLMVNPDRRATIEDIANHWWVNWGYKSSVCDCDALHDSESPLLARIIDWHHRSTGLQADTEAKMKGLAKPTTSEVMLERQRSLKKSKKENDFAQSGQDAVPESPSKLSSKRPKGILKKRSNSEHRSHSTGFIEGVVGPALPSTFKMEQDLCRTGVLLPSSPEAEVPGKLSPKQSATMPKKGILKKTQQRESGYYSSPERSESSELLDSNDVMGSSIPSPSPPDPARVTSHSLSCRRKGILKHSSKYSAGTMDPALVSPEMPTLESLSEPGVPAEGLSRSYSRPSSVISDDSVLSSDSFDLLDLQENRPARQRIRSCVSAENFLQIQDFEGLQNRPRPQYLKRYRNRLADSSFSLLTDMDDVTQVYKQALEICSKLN

[13] = target: T4, NUAK family SNF1-like kinase 1 (Homo sapiens); settings: at 1 µM
[14] = target: T5, Serine/threonine-protein kinase BRSK1 (Homo sapiens) (UniProt Q8TDC3); settings: at 0.1 µM
T5 sequence (whole entry): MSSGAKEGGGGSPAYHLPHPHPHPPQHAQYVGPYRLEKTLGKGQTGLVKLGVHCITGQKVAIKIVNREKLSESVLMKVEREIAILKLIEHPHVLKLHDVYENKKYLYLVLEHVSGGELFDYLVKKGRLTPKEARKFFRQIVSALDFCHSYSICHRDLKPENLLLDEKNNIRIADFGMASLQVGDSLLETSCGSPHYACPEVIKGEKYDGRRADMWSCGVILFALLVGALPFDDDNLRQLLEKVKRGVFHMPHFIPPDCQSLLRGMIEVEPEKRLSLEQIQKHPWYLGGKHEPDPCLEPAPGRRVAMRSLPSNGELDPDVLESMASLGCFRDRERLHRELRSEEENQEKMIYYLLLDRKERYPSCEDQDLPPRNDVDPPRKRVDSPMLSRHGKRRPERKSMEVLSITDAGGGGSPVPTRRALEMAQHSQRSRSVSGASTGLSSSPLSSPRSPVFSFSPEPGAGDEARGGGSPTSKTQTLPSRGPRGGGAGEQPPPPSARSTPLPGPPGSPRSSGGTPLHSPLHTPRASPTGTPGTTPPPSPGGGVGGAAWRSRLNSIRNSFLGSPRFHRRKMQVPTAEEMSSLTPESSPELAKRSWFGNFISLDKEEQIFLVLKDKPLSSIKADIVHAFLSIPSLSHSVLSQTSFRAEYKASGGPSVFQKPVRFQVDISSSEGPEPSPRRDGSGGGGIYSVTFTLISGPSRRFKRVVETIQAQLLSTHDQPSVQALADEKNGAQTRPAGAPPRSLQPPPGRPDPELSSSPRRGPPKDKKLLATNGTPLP

[15] = target: T5, Serine/threonine-protein kinase BRSK1 (Homo sapiens); settings: at 1 µM
[16] = target: T6, Serine/threonine-protein kinase BRSK2 (Homo sapiens) (UniProt Q8IWQ3); settings: at 0.1 µM
T6 sequence (whole entry): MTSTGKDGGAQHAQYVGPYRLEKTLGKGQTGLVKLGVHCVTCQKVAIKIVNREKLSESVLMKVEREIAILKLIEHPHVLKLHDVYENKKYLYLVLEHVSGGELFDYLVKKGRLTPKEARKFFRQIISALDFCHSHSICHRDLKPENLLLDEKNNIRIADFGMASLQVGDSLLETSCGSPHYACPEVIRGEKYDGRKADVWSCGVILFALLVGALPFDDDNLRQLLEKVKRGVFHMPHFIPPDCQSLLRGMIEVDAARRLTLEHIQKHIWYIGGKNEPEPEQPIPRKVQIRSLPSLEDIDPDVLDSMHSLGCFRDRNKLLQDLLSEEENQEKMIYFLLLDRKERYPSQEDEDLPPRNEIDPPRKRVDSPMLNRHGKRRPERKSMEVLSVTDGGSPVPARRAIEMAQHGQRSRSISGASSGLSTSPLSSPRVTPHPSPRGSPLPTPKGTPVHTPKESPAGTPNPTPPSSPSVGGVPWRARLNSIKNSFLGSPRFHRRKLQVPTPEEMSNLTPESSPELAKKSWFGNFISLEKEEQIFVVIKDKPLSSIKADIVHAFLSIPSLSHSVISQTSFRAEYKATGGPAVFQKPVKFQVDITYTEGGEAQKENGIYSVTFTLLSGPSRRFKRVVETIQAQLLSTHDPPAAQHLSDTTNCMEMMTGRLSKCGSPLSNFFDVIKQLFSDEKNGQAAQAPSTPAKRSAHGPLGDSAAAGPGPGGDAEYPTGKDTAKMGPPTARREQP

[17] = target: T6, Serine/threonine-protein kinase BRSK2 (Homo sapiens); settings: at 1 µM
[18] = target: Calcium/calmodulin-dependent protein kinase type 1D (Homo sapiens) (UniProt Q8IU85); settings: at 0.1 µM
Chain of Calcium/calmodulin-dependent protein kinase type 1D (Homo sapiens) (Q8IU85 whole entry, looked up): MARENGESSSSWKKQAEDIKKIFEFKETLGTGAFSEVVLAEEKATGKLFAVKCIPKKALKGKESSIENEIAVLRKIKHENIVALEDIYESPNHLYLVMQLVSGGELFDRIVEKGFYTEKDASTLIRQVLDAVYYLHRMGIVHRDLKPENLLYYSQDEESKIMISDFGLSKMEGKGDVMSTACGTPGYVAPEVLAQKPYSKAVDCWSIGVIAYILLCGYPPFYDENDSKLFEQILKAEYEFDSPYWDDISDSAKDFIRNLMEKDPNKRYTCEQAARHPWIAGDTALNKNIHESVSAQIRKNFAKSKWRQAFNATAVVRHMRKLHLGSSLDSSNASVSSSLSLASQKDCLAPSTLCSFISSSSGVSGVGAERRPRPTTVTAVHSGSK

[19] = target: Calcium/calmodulin-dependent protein kinase type 1D (Homo sapiens) (UniProt Q8IU85); settings: at 1 µM
[20] = target: Calcium/calmodulin-dependent protein kinase type II subunit alpha (Homo sapiens) (UniProt Q9UQM7); settings: at 0.1 µM;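 further: reported values are averages (mean inhibition of CAMK2A)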
Chain of Calcium/calmodulin-dependent protein kinase type II subunit alpha (Homo sapiens) (Q9UQM7 whole entry): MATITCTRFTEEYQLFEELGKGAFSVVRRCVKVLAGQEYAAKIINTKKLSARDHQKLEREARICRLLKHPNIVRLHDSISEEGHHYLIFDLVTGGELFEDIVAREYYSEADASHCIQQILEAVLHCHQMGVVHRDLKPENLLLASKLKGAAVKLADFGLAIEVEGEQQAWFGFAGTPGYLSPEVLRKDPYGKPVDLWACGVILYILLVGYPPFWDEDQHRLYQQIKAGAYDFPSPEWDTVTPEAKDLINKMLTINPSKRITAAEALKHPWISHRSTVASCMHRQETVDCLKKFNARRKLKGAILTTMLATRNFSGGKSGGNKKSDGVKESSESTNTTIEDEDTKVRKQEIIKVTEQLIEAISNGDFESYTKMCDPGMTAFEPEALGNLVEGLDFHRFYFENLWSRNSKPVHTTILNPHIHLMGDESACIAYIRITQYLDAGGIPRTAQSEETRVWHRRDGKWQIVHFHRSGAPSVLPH

Chain of Ribosomal protein S6 kinase alpha-6 (Homo sapiens) (Q9UK32 whole entry): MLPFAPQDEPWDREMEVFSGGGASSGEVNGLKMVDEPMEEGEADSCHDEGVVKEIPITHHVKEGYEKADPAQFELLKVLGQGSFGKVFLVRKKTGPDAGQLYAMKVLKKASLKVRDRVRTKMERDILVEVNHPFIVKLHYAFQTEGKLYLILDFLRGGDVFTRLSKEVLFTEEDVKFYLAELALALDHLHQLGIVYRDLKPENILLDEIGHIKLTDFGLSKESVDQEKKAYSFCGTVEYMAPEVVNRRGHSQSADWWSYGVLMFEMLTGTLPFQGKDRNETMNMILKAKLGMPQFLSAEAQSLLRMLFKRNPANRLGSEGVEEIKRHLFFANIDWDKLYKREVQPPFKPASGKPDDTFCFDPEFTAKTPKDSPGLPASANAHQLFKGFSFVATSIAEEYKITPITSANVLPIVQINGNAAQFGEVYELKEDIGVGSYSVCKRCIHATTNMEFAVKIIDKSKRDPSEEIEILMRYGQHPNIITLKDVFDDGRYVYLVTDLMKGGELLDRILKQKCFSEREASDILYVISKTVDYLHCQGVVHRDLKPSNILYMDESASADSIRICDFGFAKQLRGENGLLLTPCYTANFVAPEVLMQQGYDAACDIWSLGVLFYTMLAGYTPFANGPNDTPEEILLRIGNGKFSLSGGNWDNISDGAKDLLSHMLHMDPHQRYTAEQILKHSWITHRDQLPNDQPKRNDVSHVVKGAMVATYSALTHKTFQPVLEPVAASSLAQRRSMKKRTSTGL

Compound | inhibition [1] [%] | inhibition [2] [%] | inhibition [3] [%] | inhibition [4] [%] | inhibition [5] [%] | inhibition [6] [%] | inhibition [7] [%] | inhibition [8] [%] | inhibition [9] [%] | inhibition [10] [%] | inhibition [11] [%] | inhibition [12] [%] | inhibition [13] [%] | inhibition [14] [%] | inhibition [15] [%] | inhibition [16] [%] | inhibition [17] [%] | inhibition [18] [%] | inhibition [19] [%] | inhibition [20] [%]
Cc1c2ccc(N(C)c3ccnc(Nc4cccc(S(N)(=O)=O)c4)n3)cc2nn1C | 4.77 | 3.85 | 4.14 | 2.67 | 3.7 | 4.44 | 8.06 | 3.77 | 4.2 | 3.67 | 5.34 | 10.9 | 46.2 | 3.47 | 3.4 | 1.95 | 2.47 | 0.58 | 2.6 | 3.49
c1cnn2ncc(-c3ccnc(NCCCN4CCOCC4)n3)c2c1 | 0.49 | 1.8 | 3.79 | 0.34 | 5.05 | 5.66 | 8.34 | 2.28 | 2.5 | 3.24 | 2.36 | -0.66 | 0.6 | 0.82 | 1.97 | 1.69 | 1.28 | -0.6 | -0.17 | 2.86
Cc1nnc(-c2cccc(-c3ccc(C(=O)NCC4CC4)cc3)c2)o1 | 2.8 | 4.47 | 10.8 | 2.96 | 7.09 | 3.56 | 7.89 | 5.16 | 6.56 | 0.86 | 4.4 | 3.1 | 2.61 | 0.57 | 2.35 | 6.6 | 3.96 | -0.22 | 0.22 | 5.78
CN(C)CCNC(=O)Nc1ccc(N(C)c2ccnc(Nc3ccc(CS(C)(=O)=O)cc3)n2)cc1 | 3.59 | 3.14 | 3.11 | 0.71 | -2.21 | 3.61 | 0.64 | 2.62 | 5.07 | 2.24 | 7.2 | 14.5 | 57.9 | 2.43 | 5.89 | 2.14 | 4.34 | 0.53 | 1.18 | 4.92
CCOc1ccc2c(-c3ccnc(Nc4cc(OC)cc(C(F)(F)F)c4)n3)cnn2n1 | 0.36 | -0.01 | 1.56 | 0.96 | 3.1 | 1.37 | -0.48 | 0.25 | 1.28 | 1.34 | 3.94 | 4.52 | 21.2 | 0.53 | 5.51 | 1.89 | 6.6 | 0.33 | 2.28 | -1.52
O=C(O[C@H]1CN[C@H](C#Cc2cc3ncnc(Nc4ccc5c(ccn5Cc5cc(F)ccc5F)c4)c3s2)C1)N1CCOCC1 | 2.42 | 3.69 | 3.13 | 4.36 | 0.96 | 3.53 | 3.51 | 3.06 | 1.13 | 3.89 | 3.87 | 1.19 | 1.94 | 1.2 | 0.38 | 1.23 | 0.73 | 0.69 | 2.19 | 2.78
